The record followed here is PubChem BioAssay (NCATS).

Inconclusive results are not listed. Active and inactive are the calls of the source. Unless noted, calls follow the shape of the dose curve; as a rule, active = well fitted curve in the direction sought with a large enough effect; inconclusive = small, poorly fitted or top-dose-only effect, or another doubt; inactive = no such curve, though single readings can be large; an effect the other way counts as inactive or inconclusive.

Chain of Cytochrome P450 2D6 (Homo sapiens) (P10635 whole entry, looked up): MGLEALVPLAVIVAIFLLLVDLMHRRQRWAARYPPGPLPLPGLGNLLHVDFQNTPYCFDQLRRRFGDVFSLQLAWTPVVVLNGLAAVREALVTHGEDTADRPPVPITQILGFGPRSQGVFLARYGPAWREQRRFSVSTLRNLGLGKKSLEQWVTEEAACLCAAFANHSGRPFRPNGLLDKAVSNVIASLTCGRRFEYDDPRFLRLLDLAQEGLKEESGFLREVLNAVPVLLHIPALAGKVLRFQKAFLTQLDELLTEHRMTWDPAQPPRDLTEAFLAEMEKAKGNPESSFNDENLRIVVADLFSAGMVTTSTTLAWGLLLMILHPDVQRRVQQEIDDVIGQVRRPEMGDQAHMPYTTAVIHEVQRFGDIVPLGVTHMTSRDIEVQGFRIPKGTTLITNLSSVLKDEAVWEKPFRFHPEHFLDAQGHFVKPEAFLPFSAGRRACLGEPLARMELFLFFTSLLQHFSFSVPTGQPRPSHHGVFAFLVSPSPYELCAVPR
Chain of Calcium and integrin-binding protein 1 (Homo sapiens) (Q99828 whole entry, looked up): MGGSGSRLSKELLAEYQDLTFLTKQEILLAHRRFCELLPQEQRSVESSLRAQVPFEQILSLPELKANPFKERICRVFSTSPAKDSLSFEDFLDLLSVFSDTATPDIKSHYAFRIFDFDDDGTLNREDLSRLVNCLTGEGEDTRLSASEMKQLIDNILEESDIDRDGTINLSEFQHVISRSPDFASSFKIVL

The first assay addresses Calcium and integrin-binding protein 1 (Homo sapiens) (UniProt Q99828). In words: Primary qHTS for Identification of Calcium Integrin Binding Protein 1 (CIB1) Competitor (AID 1508620).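 Also: GST tagged CIB1 binding a fluorescein labelled alphaIIb integrin peptide tracer; top concentration of the series differs between compounds; % is scaled to controls: 0 for no effect and ±100 for the full control effect.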 Conditions: CIB1-GST / FITC-alphaIIb peptide fluorescence polarization; series mostly up to 114 µM; activity change, negative = inhibition: at the top concentration. Put shortly: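 Fluorescence polarization competition: CIB1-GST (1 uM final) preincubated with compound 15 min at room temperature, then FITC-labeled alphaIIb peptide (100 nM final) added for another 15 min. Polarization read at Ex 480/Em 540.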
In general terms: In qHTS, concentration-response curves come from the screen itself.
As for `CC12CCC3C1C(c1c(cc(O)c(C(=O)c4ccccc4)c1O)O2)C3(C)C` (stereo not drawn), the “activity change, negative = inhibition” value was -1.33% [at 57.7 µM] (inactive).
Still for that read-out and setting: the value for `NC(=O)C1=CC2C3C=CC2C(OC3=O)O1` (stereo not drawn) was -4.11% [at 228 µM] (inactive).
As to `COc1ccc2[nH]c(=O)c3c(c2c1)OC(C)(C)C=C3`, the “activity change, negative = inhibition” value is -5.4% (inactive).

Tested on in a further assay: not listed separately
In words: Primary qHTS for small molecule stabilizers of the endoplasmic reticulum resident proteome: Secreted ER Calcium Modulated Protein (SERCaMP) assay (AID 1508630). Also: % is scaled to controls: 0 for no effect and ±100 for the full control effect. The following applies: SH-SY5Y GLuc-SERCaMP (Gaussia luciferase released on ER calcium loss) secretion, thapsigargin, luminescence; series mostly up to 38.4 µM; activity change, negative = inhibition: at the top concentration. The gist of the method: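 The SH-SY5Y reporter protocol was run at 3 concentrations up to 38.3 uM (primary) or 11 concentrations (follow-up): 16 h compound, 100 nM thapsigargin for 4 h, then extracellular luciferase luminescence.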
Turning to `CCc1ccccc1OC[C@@H](O)CN[C@H]1CCCc2ccccc21`, the “activity change, negative = inhibition” value was -8.12% (inactive).
For the compound `COc1cc(C[C@H]2C(=O)OC[C@@H]2Cc2ccc(OC)c(OC)c2)ccc1O`, the “activity change, negative = inhibition” value is 17.9% (inactive).
Same read-out and setting: the value for `O=S(=O)(c1ccccc1)N(CC(F)(F)F)c1ccc(C(O)(C(F)(F)F)C(F)(F)F)cc1` was -22.8% (inactive); that for `COc1ccc2[nH]c(=O)c3c(c2c1)OC(C)(C)C=C3` was -15% (inactive).

The target in the next assay is Cytochrome P450 2D6 (Homo sapiens) (UniProt P10635). In words: Cytochrome P450 family 2 subfamily D member 6 (CYP2D6) small molecule antagonists: luciferase biochemical (cell-free) qHTS assay (AID 1645840; active = well fitted curve in the direction sought with a large enough effect in the repeat runs; an effect the other way counts as inactive or inconclusive; also: nearly all actives have a fitted effect of over 55% in size; also: potency is read from the fitted curve at half-maximal effect; as to activity change, negative = inhibition: % is scaled to controls: 0 for no effect and ±100 for the full control effect). Conditions: P450-Glo CYP2D6 enzyme, luciferin luminescence, 1 h; series mostly up to 57.4 µM; activity change, negative = inhibition: at the top concentration. Put shortly:
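P450-Glo CYP2D6 system: proluciferin substrate converted by enzyme to luciferin, read by luminescence proportional to activity. Enzyme-substrate mix with compound 10 min at room temperature, then NADPH regeneration 1 h before detection reagent.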
With `O=C(Nc1ccccc1Br)NC1CCN(c2ccc(C(F)(F)F)cn2)C1` (stereo not drawn), the Potency is 10.7 µM (active).
Turning to `CC(C)(N)c1ncc(-c2ccc(OC(F)(F)F)cc2)[nH]1`, the Potency is 23.9 µM (active).
Still for that read-out and setting: the value for `CCc1ccccc1OC[C@@H](O)CN[C@H]1CCCc2ccccc21` was 0.477 µM (active).
On to `CCN(CC)CCCS(=O)(=O)N[C@H](CCc1ccccc1)c1nc(Cc2ccc(Br)cc2)no1`, for which the Potency was 6.01 µM (active).
Consider `CC#C[C@@H](CC(=O)O)c1ccc(OCc2cccc(-c3ccc(C(F)(F)F)cc3)c2)cc1`, for which the “activity change, negative = inhibition” value was -25.2% (inactive).

Tested on in another assay: not listed separately
In words: Primary qHTS for inhibitors of nuclear receptor binding SET domain protein 2 (NSD2) in an isogenic RCH-ACV NSD2 p.E1099K mutant (9B) (AID 1645876). Also: potency is read from the fitted curve at half-maximal effect; nearly all actives have a fitted effect of over 70% in size. Conditions: RCH-ACV NSD2 E1099K (9B) viability, CellTiter-Glo, 72 h; series mostly up to 44.9 µM; activity change, negative = viability loss: at the top concentration.
As for `CCc1ccccc1OC[C@@H](O)CN[C@H]1CCCc2ccccc21`, the Potency was 16.3 µM (active).
In the case of `O=S(=O)(c1ccccc1)N(CC(F)(F)F)c1ccc(C(O)(C(F)(F)F)C(F)(F)F)cc1`, the Potency is 23 µM (active).
The same measure, in the same setting: under `COc1ccc2[nH]c(=O)c3c(c2c1)OC(C)(C)C=C3` stands 14.5 µM (active).

Tested on in a further assay: not listed separately
In words: Primary qHTS for inhibitors of nuclear receptor binding SET domain protein 2 (NSD2) in an RCH-ACV wild type WT cells (2C) (AID 1645877). Also: potency is read from the fitted curve at half-maximal effect; nearly all actives have a fitted effect of over 70% in size. Conditions: RCH-ACV (leukaemia line) NSD2 WT (2C) viability, CellTiter-Glo, 72 h; series mostly up to 44.9 µM; activity change, negative = cell killing: at the top concentration.
Take `CCc1ccccc1OC[C@@H](O)CN[C@H]1CCCc2ccccc21`: the Potency was 10.3 µM (active).
The same measure, in the same setting: the value for `O=S(=O)(c1ccccc1)N(CC(F)(F)F)c1ccc(C(O)(C(F)(F)F)C(F)(F)F)cc1` was 23 µM (active).
The same measure, in the same setting: the value for `COc1ccc2[nH]c(=O)c3c(c2c1)OC(C)(C)C=C3` was 14.5 µM (active).
